Data from the supplement of paper PMC10127200.
Where a name gives a salt, the structure may show the parent alone.

These compounds were tested on DU145 (assay: Euclidean distance of Cell Painting phenotypic profile (signed KS, 77 features) to DMSO centroid (dimensionless distance); 5 or 10 uM (library dependent); higher = stronger phenotypic change vs DMSO (phenoactivity)). Conditions: 48 h.
Method in brief: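 Five cancer lines and a healthy fibroblast line received library compounds at 10 or 5 uM (library-dependent, 0.1% DMSO final) for 48 h. Stained cells were imaged confocally at 20X (9 fields/well). Harmony extracted 77 features, each scored as a signed Kolmogorov-Smirnov statistic against same-plate vehicle wells. Profiles were plate-position corrected, correlation-weighted and replicate-averaged at the top dose. Phenoactivity is the Euclidean distance from each profile to the median vehicle profile.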

| SMILES | Euclidean distance |
| --- | --- |
| CN1CCN(Cc2ccc(Nc3ncc(Cl)c(Nc4ccccc4S(=O)(=O)N(C)C)n3)cc2)CC1 | 3.22 |
| O=C1c2c(O)ccc(O)c2C(=O)c2c(NCCNCCO)ccc(NCCNCCO)c21 [Mitoxantrone 2HCl] | 4.77 |
| Oc1ccc(Cl)c2cccnc12 [Cloxiquine] | 1.92 |
| CO[C@H]1C[C@@H]2CC[C@@H](C)[C@@](O)(O2)C(=O)C(=O)N2CCCC[C@H]2C(=O)O[C@H]([C@H](C)C[C@@H]2CC[C@@H](OP(C)(C)=O)[C@H](OC)C2)CC(=O)[C@H](C)/C=C(\C)[C@@H](O)[C@@H](OC)C(=O)[C@H](C)C[C@H](C)/C=C/C=C/C=C/1C [Ridaforolimus (Deforolimus. MK-8669)] | 1.3 |
| CCN(CC)CC(=O)Nc1c(C)cccc1C [Lidocaine] | 1.51 |
| O=C(O)c1cn(-c2ccc(F)cc2)c2cc(N3CCNCC3)c(F)cc2c1=O [Sarafloxacin HCl] | 1.78 |
| C=CCN1CCCC1CNC(=O)c1cc2nn[nH]c2cc1OC (centres undefined) [Alizapride HCl] | 1.04 |
| CCOc1ccc(Cc2cc([C@@H]3O[C@H](CO)[C@@H](O)[C@H](O)[C@H]3O)ccc2Cl)cc1 [Dapagliflozin propanediol monohydrate] | 1.02 |
| C[C@@H]1O[C@@H]1P(=O)(O)O [Fosfomycin Disodium] | 0.647 |
| CN[C@@H](C)C(=O)N[C@H](C(=O)N1CCC[C@H]1C(=O)Nc1snnc1-c1ccccc1)C1CCCCC1 | 0.883 |
| COc1ccc2cc(C(=O)O)ccc2c1 [6-Methoxy-2-naphthoic acid] | 0.683 |
| C[N+](C)(C)NCCC(=O)[O-] [Mildronate] | 1.05 |
| Cc1c(F)cc(C(=O)NC2CC2)cc1-c1ccc(C(=O)NCC(C)(C)C)cn1 | 1.23 |
| COc1cc2c(cc1OC)CC(=O)N(CCCN(C)C[C@H]1Cc3cc(OC)c(OC)cc31)CC2 [Ivabradine HCl] | 1.14 |
| CN(C)CCc1c[nH]c2ccc(C[C@H]3COC(=O)N3)cc12 [Zolmitriptan] | 1.25 |
| CC(=O)Oc1cc(C(F)(F)F)ccc1C(=O)O [Triflusal] | 0.857 |
| COc1ccnc(C[S+]([O-])c2nc3cc(OC(F)F)ccc3[nH]2)c1OC (centres undefined) [Pantoprazole] | 0.784 |
| COc1ccnc2[nH]cc(C(=O)C(=O)N3CCN(C(=O)c4ccccc4)C[C@H]3C)c12 | 0.533 |
| COC1CCN(C(=O)c2cc(Cc3n[nH]c(=O)c4ccccc34)ccc2F)CC1 | 1.32 |
| CSc1ccc2c(c1)N(CCC1CCCCN1C)c1ccccc1S2 (centres undefined) [Thioridazine hydrochloride] | 2.37 |

| SMILES | Euclidean distance |
| --- | --- |
| CCOc1ccc2c(c1)C(C)=CC(C)(C)N2 [Ethoxyquin] | 0.847 |
| Cc1[nH]c2ccccc2c1CCNCc1ccc(/C=C/C(=O)NO)cc1 [Panobinostat] | 4.84 |
| COc1cccc2cc(-c3nc([C@H]4CC[C@H](C(=O)O)CC4)n4ncnc(N)c34)[nH]c12 | 1.44 |
| O=C(O)c1ccc2nc(-c3cc(Cl)cc(Cl)c3)oc2c1 [Tafamidis] | 1.1 |
| N#CC(c1ccc(Cl)cc1)c1c(Cl)cc(-n2ncc(=O)[nH]c2=O)cc1Cl (centres undefined) [Diclazuril] | 0.762 |
| O=C(O)Cc1ccc(-c2ccccc2)cc1 [4-Biphenylacetic acid] | 1.65 |
| CC1(C)S[C@@H]2[C@H](NC(=O)Cc3ccccc3)C(=O)N2[C@H]1C(=O)O [Benzylpenicillin potassium] | 1.18 |
| C[C@H](CCC(=O)O)[C@H]1CC[C@H]2[C@@H]3[C@H](O)C[C@@H]4C[C@H](O)CC[C@]4(C)[C@H]3C[C@H](O)[C@]12C [Cholic acid] | 0.953 |
| CCN1CCN(Cc2ccc(Nc3ncc(F)c(-c4cc(F)c5nc(C)n(C(C)C)c5c4)n3)nc2)CC1 | 5.66 |
| O=C(O)c1cc(=O)c2ccccc2o1 [Chromocarb] | 0.751 |
| CC1=CC(=O)c2ccccc2C1=O [Menadione] | 0.587 |
| CC(C)C[C@H](NC(=O)[C@H]1O[C@@H]1C(=O)O)C(=O)NCCCCN=C(N)N | 1.07 |
| CC[C@@H]([C@H](C)O)n1ncn(-c2ccc(N3CCN(c4ccc(OC[C@@H]5CO[C@@](Cn6cncn6)(c6ccc(F)cc6F)C5)cc4)CC3)cc2)c1=O [Posaconazole] | 2.09 |
| CN1C(=O)C(C)(C)Oc2c(-c3cn(C)c(=O)c4[nH]ccc34)cc(S(C)(=O)=O)cc21 | 2.87 |
| O=C(O)c1ccc(-n2nc(-c3ccccc3O)nc2-c2ccccc2O)cc1 [Deferasirox] | 1.82 |
| Cc1cccc(C)c1NC(=O)C1CCCCN1C (centres undefined) [Mepivacaine HCl] | 0.454 |
| CC(=O)O/N=C1\C(=O)N(Cc2cc(Cl)ccc2Cl)c2ccc(Cl)cc21 | 0.687 |
| Cc1cn([C@H]2C[C@H](N=[N+]=[N-])[C@@H](CO)O2)c(=O)[nH]c1=O [Zidovudine] | 1.19 |
| NC(=O)c1ccc(OCCCN2CC3CCCC3C2)cc1 (centres undefined) | 1.39 |
